# Hits are enriched below; roughly 0.86% of the tested compounds scored in any of these assays.
# TAR Tat displ: HIV-1 TAR-Tat binding disruption. z-score (test concentration not listed). hit rate 0.6% among 100,000. HIV-1 TAR RNA, Tat peptide displacement FRET; stronger effect = higher value; active means z-score of 3 or more in at least 2 runs
# CDC25B CDK2 inh: human CDC25B-CDK2/CyclinA binding inhibition. P30305+P24941. HTRF CDC25B-CDK2/CyclinA binding, anti-His/anti-Flag; stronger effect = higher value. z-score (test concentration not listed). hit rate 0.72% among 94,000. AID 1259370; in the data active means z-score above about 3.2
# Starred values were filed as active, the others as inactive; nt = not tested or not shown; + = active, no number; ! = not active in a repeat.
SMILES,TAR Tat displ,CDC25B CDK2 inh
CCOC(=O)N1CCN(c2cc(NCC(=O)O)c3c4c(onc24)-c2ccccc2C3=O)CC1,-6.2,3.2*
O=c1c2c(nc3cc(-c4ccco4)[nH]n13)CSC2,nt,19*
COc1cccc(Nc2cc(N3CCOCC3)c3noc4c3c2C(=O)c2ccccc2-4)c1,1.4,-2.1
CN(C1CCCCC1)S(=O)(=O)c1ccc2c(c1)CCN2,1,nt
O=C(NCc1ccco1)c1ccc2nc(-c3cccs3)c(-c3cccs3)nc2c1,-0.7,nt
Cc1nc(-c2cccs2)c(CC(=O)Nc2ccc(N3CCCC3)cc2)s1,-0.42,12*
Oc1ccc2ncccc2c1C(Nc1ccccn1)c1cccc(Cl)c1 (stereo unspecified),1.4,15*
CCOCCCN(Cc1ccco1)C(=O)c1cc2c(=O)oc3ccc(C)cc3c2s1,nt,-1.7
c1ccc(CNc2cc(-c3ccccc3)nc3nncn23)cc1,-0.07,4.6*
CC(=O)Nc1ccc2c(c1)nc1n2CCN(C(C)C)C1,-7.6,-0.16
Cc1ccc(CNc2nc(Nc3ccc(Cl)cc3)c3cnn(C)c3n2)cc1,-0.47,nt
COCCNC(=O)NCc1ccc2ncccc2c1,0.75,nt
O=C(Nc1ccc(F)c(Cl)c1)C1CCN(c2ccc(-c3cccs3)nn2)CC1,0.39,nt
O=c1cc(-c2ccccc2)[nH]c(=S)[nH]1,nt,-1.1
O=C1Cc2cc(S(=O)(=O)NCc3ccccc3)ccc2N1,1.4,nt
CC(=O)c1ccc(NC(=S)NC(NC(=O)c2cccc(Cl)c2)C(Cl)(Cl)Cl)cc1 (stereo unspecified),nt,3.2*
COc1ccc(C2CC(c3c(O)n(C)c(=O)n(C)c3=O)=Nc3ccccc3S2)cc1OC (stereo unspecified),2.3,20*
COc1ccc(Cl)c(Cn2c(NCCN)nc3c2c(=O)n(C)c(=O)n3C)c1,3.6*,4.6
NC(=O)c1oc2ccccc2c1NC(=O)C(=O)O,-1.5,-1.2
CC(Oc1ccc(O)cc1)(P(=O)(O)O)P(=O)(O)O,26*,nt
O=c1oc2c(O)c(O)cc3c(=O)oc4c(O)c(O)cc1c4c23,31*!,nt
Cn1nc(C(=O)N2CCCCC2)c2c1-c1ccccc1SC2,1.1,-0.24
COC(=O)c1c(OC)cc2c(c1C)Oc1c(Cl)c(OC(C)=O)c(Cl)c(C)c1C(=O)O2,-0.25,nt
CC1CCCCC1NC(=O)C1(C)Cn2c(cc3occc32)C(=O)N1C1CCCCC1 (stereo unspecified),3,nt
O=C(NCc1ccc2c(c1)OCO2)c1ccc2nc3[nH]c4ccccc4c3nc2c1,1.7,nt
SMILES,TAR Tat displ,CDC25B CDK2 inh
O=C(Nc1nc(-c2ccc(Br)cc2)ns1)c1cccs1,-0.23,-0.03
Cc1ccc2nc(Cl)c3cc(C(=O)NC(C)CCc4ccco4)sc3c2c1 (stereo unspecified),nt,0.13
CCC1(C)NC(=S)N(c2ccc(Cl)cc2)N1 (stereo unspecified),nt,-1.1
CC(C)c1ccc([C@@H]2Nc3ccc(C(=O)O)cc3[C@@H]3C=CC[C@@H]32)cc1,nt,-0.19
Cc1cccc(CSc2nc3c(c(=O)[nH]2)C(c2cc(F)cc(F)c2)CC(=O)N3)c1 (stereo unspecified),2.5,1.5
CCOc1ccc(N2CSC3=C(C#N)C(c4cccs4)CC(=O)N3C2)cc1 (stereo unspecified),-1.7,4*
N#Cc1nc(/C=C/c2cccs2)oc1N1CCNCC1,-1.5,9.3*
CCOC(=O)c1c(N)n(CCc2ccccc2)c2nc3ccccc3nc12,0.65,0.32
CCN1/C(=C/C2=CC(=O)CC(C)(C)C2)Sc2ccccc21,-15,-2.1
O=C1c2ccccc2C(Nc2cccnc2)N1c1cccnc1 (stereo unspecified),-0.44,-0.21
COc1ccc(OC)c(C2/C(=C(/O)c3ccc(C)cc3)C(=O)C(=O)N2c2cccnc2)c1 (stereo unspecified),0.4,6*
CC(=O)N(c1ccc(NS(=O)(=O)c2c(C)noc2C)cn1)S(=O)(=O)c1c(C)noc1C,nt,-2.8
Cc1ccc2c(c1)N(S(=O)(=O)c1cc(-c3cc(C)no3)ccc1C(C)C)CCO2,1.8,nt
CCOC(=O)c1sc(=S)n(-c2ccc(C)cc2)c1N,1.4,nt
Cc1ccc(C(=O)COC(=O)CCCC(=O)Nc2ccc(Oc3ccccc3)cc2)cc1[N+](=O)[O-],nt,0.55
CCOC(=O)C1=C(C)NC(=S)NC1c1cccc(Cl)c1 (stereo unspecified),nt,1.1
CN1CCN(C(=O)CCc2nnc3ccc(N4CCCC4)nn23)CC1,0.54,nt
CC(C)NC(=O)Nc1ccc2nc3n(c(=O)c2c1)CCCC3,1.4,nt
O=c1[nH]nc2c3cc(F)ccc3n(Cc3ccccc3)cc1-2,3.2*,-1.1
CCC(C)NC(=O)CC1Oc2ccccc2NC1=O (stereo unspecified),2.4,-1
O=C(O)c1cc(-c2ccc(Cl)cc2)nc2n[nH]c(-c3ccc(F)cc3)c12,2.1,nt
CC(C)c1cc(C(=O)Nc2c(F)cc(F)cc2Br)no1,0.76,-0.76
CCOc1ccccc1OCc1nn2c(C(C)(C)C)nnc2s1,-0.81,0.02
Cc1ccc(Nc2ncnc3c2cnn3-c2ccc(F)cc2)cc1,0.5,nt
Cc1c(C(=O)Nc2ccc(F)cc2)sc2nc[nH]c(=O)c12,1.6,nt
SMILES,TAR Tat displ,CDC25B CDK2 inh
O=C(O)C1CC(C(F)(F)F)CC(C(F)(F)F)C1 (stereo unspecified),nt,-1.4
O=C1c2cccc3c(SCCO)ccc(c23)C(=O)N1CCc1ccccn1,nt,7.8*
Cc1cc2c(cc3c(=O)n(CCCC(=O)NC(C)CCc4ccccc4)nc(C)n32)o1 (stereo unspecified),0.31,-1.1
CC1CN(C(=O)CCC(=O)NCCCN2CCOCC2)c2ccccc2O1 (stereo unspecified),-0.51,-2.3
Cc1ccc(-c2[nH]nc3nc(-c4ccc(O)c(O)c4)cc(C(=O)O)c23)cc1,20*,-0.27
CC(=O)N1c2ccc(S(=O)(=O)N3CCCCC3)cc2CC1C(=O)NCCN(C)C (stereo unspecified),-0.59,nt
N#CC1=C2SCN(c3ccc(Br)cc3)CN2C(=O)CC1c1cccs1 (stereo unspecified),2.7,0.05
CCC[B-]1(CCC)OC(Nc2ccc3ccccc3c2)=Nc2scc[n+]21,nt,4.2*
CC(C)c1ccc(N2C(=O)CCC2(C)C(=O)NC2CCCC2)cc1 (stereo unspecified),0.2,-0.74
CCN(CC)c1ccc(NS(=O)(=O)c2ccc(-c3ccc(=O)[nH]n3)o2)c(C)c1,-3.3,nt
COc1cccc2c1NC(c1cccc3ccccc13)C1CC=CC21 (stereo unspecified),6.4*,-0.13
COC(=O)C1=C(C(=O)OC)SC(=C2C(=S)C(C)(C)Nc3ccccc32)S1,0.87,14*
CCOc1ccc(C2CC(=O)N3CN(C)CSC3=C2C#N)cc1OC (stereo unspecified),-0.1,3.6*
C=CCn1c(=O)c2ccc(C(=O)NCC(C)C)cc2n2c(=O)[nH]nc12,2.4,-1.1
N#CC1=C2SCN(C3CCCC3)CN2C(=O)CC1c1cccs1 (stereo unspecified),1.3,5.9*
Cn1c(CSC2CN(C(c3ccccc3)c3ccccc3)C2)n[nH]c1=S,nt,13*
COCCNC(=O)Cn1nnc2sc3c(c2c1=O)CCCC3,0.19,-1.4
Cn1c(C(=O)NCc2ccccc2Br)cc2oc3ccccc3c21,-0.04,10*
Cc1ccc(Nc2nc(-c3ccc(O)c(O)c3)cs2)nc1,16*,-1.1
O=C(CCc1nc(CSc2nc3ccccc3o2)no1)Nc1ccccc1F,1.3,nt

# Compound activity: PubChem, Center for Chemical Genomics, University of Michigan
